# Hits are enriched below; roughly 5.2% of the tested compounds scored in any of these assays.
# TrxR1 substrate: qHTS Assay for Substrates of Mammalian Selenoprotein Thioredoxin Reductase 1 (TrxR1): qHTS; Thioredoxin reductase 1, cytoplasmic (Rattus norvegicus), O89049; purified TrxR1 substrate turnover, NADPH consumption readout; Potency, µM (highest dose often 114 µM), for the others: at the highest dose activity change, negative = substrate turnover; 390,000 tested, 0.01% active; AID 588456, 2011; note: nearly all actives have a fitted effect of over 50% in size
#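 Rat TrxR1, dispensed at 90 nM, was prereduced with 400 uM NADPH (final) for 5 min at ~22 deg C, then incubated with compound 15 min before 400 uM selenite. A first-read NADPH fluorescence drop versus no-compound background flagged substrates.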
# PLK1 PBD inh: qHTS for Inhibitors of PLK1-PDB (polo-like kinase 1 - polo-box domain): Primary Screen. 360,000 tested, 2.8% active. AID 720504, 2013. Serine/threonine-protein kinase PLK1 (Homo sapiens), P53350. Potency, µM, for the others: max response, negative = inhibition, hits mostly inhibitors. Plk1 PBD binding of FITC phosphopeptide, fluorescence polarization; note: series mostly up to about 57 µM; nearly all actives have a fitted effect of over 65% in size
# mIDH1 inhibitor: qHTS for Inhibitors of mutant isocitrate dehydrogenase 1 (IDH1): qHTS; 390,000 tested, 0.093% active; IDH1-R132H enzyme, NADPH consumption, diaphorase/resazurin fluorescence; Potency, µM (highest dose often 76.6 µM), for the others: at the highest dose activity change, negative = inhibition, hits mostly inhibitors; note: nearly all actives have a fitted effect of over 65% in size
# Target sequence (O75874 whole entry R132H, stated change not applied): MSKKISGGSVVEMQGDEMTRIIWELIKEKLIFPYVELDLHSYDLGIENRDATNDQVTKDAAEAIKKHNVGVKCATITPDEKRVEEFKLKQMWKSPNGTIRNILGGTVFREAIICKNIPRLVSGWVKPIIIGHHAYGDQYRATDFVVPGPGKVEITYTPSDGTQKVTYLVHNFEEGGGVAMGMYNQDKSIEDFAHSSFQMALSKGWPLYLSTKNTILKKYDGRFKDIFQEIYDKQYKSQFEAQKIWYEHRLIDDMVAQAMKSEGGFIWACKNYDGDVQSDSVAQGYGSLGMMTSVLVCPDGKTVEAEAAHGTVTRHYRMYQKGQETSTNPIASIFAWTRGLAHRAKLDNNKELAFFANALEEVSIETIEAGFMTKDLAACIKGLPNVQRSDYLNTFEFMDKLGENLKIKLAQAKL
#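 IDH1-R132H (0.5 ug/mL dispensed) in pH 7.5 Tris buffer was preincubated 30 min with compound, then given a substrate mix of 0.016 mM NADPH and 2 mM alpha-KG for 80 min at room temperature; remaining NADPH was read by diaphorase/resazurin fluorescence.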
# VDR inhibitor: Inhibitors of the vitamin D receptor (VDR): qHTS. VDR-SRC2-3 peptide fluorescence polarization, 2 h. Potency, µM, without a hit: max response, negative = inhibition, hits mostly inhibitors. 400,000 tested, 0.93% active
#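 Compounds are added to VDR with labelled SRC2-3 coactivator peptide and held 2 h at room temperature. Inhibition of the VDR–peptide interaction is then read as a change in fluorescence polarization.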
# TrxR1 inh: qHTS Assay for Inhibitors of Mammalian Selenoprotein Thioredoxin Reductase 1 (TrxR1): qHTS; AID 588453, 2011; Potency, µM (top dose mostly 114 µM), inactives show at the top dose activity change, negative = inhibition, hits mostly inhibitors; recombinant rTrxR1, NADPH fluorescence consumption, selenite substrate; Thioredoxin reductase 1, cytoplasmic (Rattus norvegicus), O89049; 390,000 tested, 1% active; note: nearly all actives have a fitted effect of over 65% in size
#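 Rat TrxR1 (90 nM in the dispensed reagent) was pre-reduced with 400 uM NADPH for 5 min at room temperature, then incubated with compound for 15 min. After 400 uM selenite was added, NADPH fluorescence (Ex 340/Em 450 nm) was followed for 8 min.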
# Sfp PPTase inh: qHTS Assay for Inhibitors of Bacillus subtilis Sfp phosphopantetheinyl transferase (PPTase); 4'-phosphopantetheinyl transferase ffp (Bacillus subtilis), Q9F4F7; Biochemical Sfp PPTase activity, qHTS; Potency, µM, for inactives: largest response in the series, negative = inhibition, hits mostly inhibitors; 310,000 tested, 3.5% active; AID 1490, 2009;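 note: the enzyme is Sfp with the accession as filed and its product quenches rhodamine fluorescence; 0% = enzyme reaction without inhibitor and -100% = no enzyme wells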
#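 After 15 min at room temperature with compound, 15 nM Sfp received 5 uM rhodamine-CoA plus 12.5 uM BHQ-2-ybbR (50 mM Hepes pH 7.6, 10 mM MgCl2). Rate came from the fluorescence difference over 30 min, ex 525/em 598 nm.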
# An asterisk follows results filed as active; i = inactive; u = inconclusive; x = no result given; ! = not active in a repeat; [ ] = dose if it differs, or a comment. Calls come from the whole dose curve; as a rule, active = well fitted curve in the direction sought with a large enough effect; inconclusive = small, poorly fitted or top-dose-only effect, or another doubt; inactive = no such curve, though single readings can be large; an effect the other way counts as inactive or inconclusive. Unless noted, % is set by controls: 0 for no effect and ±100 for the full control effect; potency is the fitted concentration of half-maximal effect.
SMILES,TrxR1 substrate,PLK1 PBD inh,mIDH1 inhibitor,VDR inhibitor,TrxR1 inh,Sfp PPTase inh
CC(=O)N[C@@H](CSC/C=C(\C)CCC=C(C)C)C(=O)O,x,x,x,0%,x,45µM*!
CC(=C1C(=O)c2ccccc2C1=O)N1CCN(C/C=C/c2ccccc2)CC1,-11%,u,8%,u,u,56µM*
CCC(C)NC(=O)c1cc(C)no1 (stereo not drawn),-11%,30µM*,9%,11%,-6%,20%
CCc1c(C)c2ccc(O)c(CN3CCCC3)c2oc1=O,i,-6%,9%,16%,22µM*,13%
COc1cccc(OC)c1NC(=O)Cn1nc(C)c2ccccc2c1=O,9%,30µM*,4%,-23%,15%,10%
CC(C)n1nnnc1C1c2ccccc2C(=O)N1Cc1cccnc1 (stereo not drawn),x,4%,x,x,x,x
Cc1ccc(/C=C/C(=O)Nc2cccc3cccnc23)o1,-7%,-6%,5%,-26%,50µM*,-30%
Cn1nc([N+](=O)[O-])c(C(C#N)c2ccccn2)c(Cl)c1=O (stereo not drawn),-4%,30µM*,16%,-6%,2.8µM*,-5%
COc1ccccc1NC(=O)Nc1ccnn1C1CCN(C(=O)c2cccnc2)CC1,-6%,-10%,-3%,1%,19%,9%
CC(C)(Oc1ccc(Br)cc1)C(=O)Nc1cc(-c2nc3ccccc3[nH]2)ccc1Cl,8%,x,-5%,-18%,19%,x
COc1ccc(OCc2cc(C(=O)NC(C)Cc3cnccn3)no2)c(Cl)c1 (stereo not drawn),4%,-3%,12%,19%,21%,18%
N#Cc1ccc(CS(=O)(=O)c2ccccc2)cc1,x,x,x,4%,x,13%
N#Cc1c(-c2cccnc2)c2c([nH]c1=S)CCCC2,-1%,12µM*,12%,-24%,u,28µM*
CC(C)=CCOc1ccc(/C=C/C(=O)c2ccc(OCC=C(C)C)cc2OCC(=O)O)cc1,x,x,x,10µM*,x,u
CC(C)(C)NC(=O)NC(=O)CSc1ncccn1,3%,4%,-1%,-19%,13%,17%
O=S(=O)(Nc1cccnc1)c1cccc(C(F)(F)F)c1,9%,-6%,-3%,-24%,29%,8%
CC/C=C1/N=C2C(=O)N(C)C(=O)N=C2N(C)N1,-20%,x,x,-13%,-20%,x
O=c1[nH]n(-c2ccccn2)c(=O)c2ccccc12,-3%,30µM*,2%,u,4%,-6%
O=P(CCc1ccccc1)(c1ccccc1)c1ccccc1,-8%,-3%,0%,3%,-10%,x
N#Cc1nc(N2CCCCC2)nc(N2CCCCC2)n1,5%,x,x,-9%,12%,x
COCCCn1c(=O)c2sccc2n2c(CCCC(=O)Nc3ccc(F)c(F)c3)nnc12,-6%,x,51%,1%,-15%,x
O=C1NC[C@@H](CCCCN2CCN(CC3CCCCC3)C(=O)C2=O)N(CCC2CCCCC2)C1=O,x,-5%,x,x,x,x

# Screens deposited in PubChem BioAssay by National Center for Advancing Translational Sciences (NCATS).
